Source: PubChem BioAssay (Tox21)
Where “and” joins values, the source holds several entries; their conditions need not be identical. Equal entries are not always repeated. Results filed as inconclusive are left out. A call without a number means that no potency is given here. Where a structure was tested more than once in an assay, its records may differ in their call. Calls of active or inactive are those of the source. Unless noted, calls come from the whole dose curve; as a rule, active = well fitted curve in the direction sought with a large enough effect in the repeat runs; inconclusive = weak or mixed curves; inactive = no such curve, though single readings can be large; an effect the other way counts as inactive or inconclusive.

How the values were obtained:
[1] = target: Thyrotropin receptor (Homo sapiens) (UniProt P16473); test: qHTS assay to identify small molecule antagonists of the thyroid stimulating hormone receptor (TSHR) signaling pathway (AID 1259385; calls by dose curve; note: nearly all actives have a fitted effect of over 20% in size)
Procedure, shortened: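 TSHR-HEK293 cells (800/well) plated 18 h, then compounds with Ro20-1724 and TSH at 1.5 ng/mL final, 30 min at room temperature. cAMP quantified by HTRF (cAMP-d2/anti-cAMP-cryptate, 1 h); 15 concentrations in triplicate.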

[2] = qHTS assay to identify small molecule agonists of the estrogen receptor alpha (ER-alpha) signaling pathway in the presence of an antagonist - cell viability counter screen (AID 1259386);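 note: cells exposed to compounds for 22 h at 37 °C before the viability read; nearly all actives have a fitted effect of over 30% in size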; note: potency is the fitted concentration of half-maximal effect
Procedure, shortened: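 Steps: 5-day stripped-FBS culture; seed and incubate 24hr; add ICI-182,780 (10.0nM final); pin 15-point compound titration; incubate 22hr at 37C; add CellTiter-Fluor at 21hr; read fluorescence.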

[3] = target: Progesterone receptor (Homo sapiens) (UniProt P06401); test: qHTS assay to identify small molecule agonists of the progesterone receptor (PR) signaling pathway (AID 1346784; calls by dose curve; note: nearly all actives have a fitted effect of over 30% in size; note: potency is the fitted concentration of half-maximal effect)
Procedure, shortened: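 Seed PR-UAS-bla HEK 293T cells (2% charcoal-stripped FBS), incubate 6 hr at 37C; add compounds in DMSO, 16 hr at 37C; add LiveBLAzer B/G substrate, 2 hr RT; read fluorescence intensity.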

[4] = qHTS assay to identify small molecule antagonists of the progesterone receptor (PR) signaling pathway - cell viability counter screen (AID 1346798); note: series mostly up to about 92 µM; nearly all actives have a fitted effect of over 50% in size
Procedure, shortened: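 Measures cytotoxicity in parallel with the PR antagonist reporter read: HEK293T PR-UAS-bla cells get compound and R5020 for 16 hr, and remaining viable cells are quantified by CellTiter-Glo luminescence.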

[5] = qHTS assay to identify small molecule agonists of the progesterone receptor (PR) signaling pathway - cell viability counter screen (AID 1346799; calls by dose curve; note: nearly all actives have a fitted effect of over 45% in size)
Procedure, shortened: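 Using the same plates as the PR reporter screen, HEK293T PR-UAS-bla cells received compounds for 16 hr at 37C and were then lysed with CellTiter-Glo; luminescence was read 30 min later at room temperature.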

[6] = qHTS assay to identify small molecule antagonists of the TGF-beta/Smad signaling pathway - cell viability counter screen (AID 1346824); note: nearly all actives have a fitted effect of over 50% in size
Procedure, shortened: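 SBE-bla HEK 293T cells, incubated overnight, then compound plus 0.25 ng/mL TGF-beta1 (stock added) for 5 hr at 37 C. Viability was read in the same wells by CellTiter-Glo luminescence after 30 min at room temperature.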

[7] = qHTS assay to identify small molecule agonists of the TGF-beta/Smad signaling pathway - cell viability counter screen (AID 1346829); note: top concentration of the series differs between compounds; nearly all actives have a fitted effect of over 45% in size
Procedure, shortened: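 Cytotoxicity counter screen: CellTiter-Glo luminescence (30 min, room temperature) measured in the SBE-bla HEK 293T reporter wells after 5 hr compound treatment at 37 C and the 2 hr substrate step.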

[8] = qHTS assay to identify small molecule agonists of the TGF-beta/Smad signaling pathway (AID 1346859; active = well fitted activation curve with a large enough effect in the signal ratio in the repeat runs, not every such curve was filed as active; the % refers to the signal ratio; note: series mostly up to about 77 µM)
Procedure, shortened: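 Beta-lactamase reporter activity downstream of Smad binding elements was measured in stably transfected HEK 293T cells; compounds were incubated for 5 hr, substrate for 2 hr at room temperature.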

[9] = target: Thyrotropin-releasing hormone receptor (Homo sapiens) (UniProt P34981); test: qHTS assay to identify small molecule antagonists of the thyrotropin-releasing hormone receptor (TRHR) signaling pathway (AID 1346877; active = well fitted inhibition curve with a large enough effect in the repeat runs, not every such curve was filed as active; note: series mostly up to about 51 µM)
Procedure, shortened: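 Human TRHR in HEK293 cells; inhibition of the intracellular calcium rise triggered by 1 nM TRH was followed by fluorescence over 3 min. Compounds were run at 15 concentrations, three replicates each.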

[10] = Human pregnane X receptor (PXR) small molecule agonists, qHTS cell viability counter screen (AID 1346977); note: nearly all actives have a fitted effect of over 50% in size; note: potency is the fitted concentration of half-maximal effect
Procedure, shortened: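 After a 5hr pre-incubation, PXR-Luc HepG2 cells received compounds plus positive control in DMSO and were kept 24hr at 37C. Cell viability was quantified by fluorescence from CellTiter-Fluor added for the final hour.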

[11] = Caspase-3/7 induction in HepG2 cells by small molecules, qHTS assay (AID 1346978); note: nearly all actives have a fitted effect of over 15% in size
Procedure, shortened: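 Wild-type HepG2 cells, 2,000/well, settled 5 hr at 37 C and 5% CO2, then compound-treated for 17 hr; caspase-3/7 activity read by luminescent Caspase-Glo 3/7 after 30 min at room temperature.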

[12] = Caspase-3/7 induction in CHO-K1 cells by small molecules, qHTS cell viability counter screen (AID 1346979); note: nearly all actives have a fitted effect of over 35% in size; note: potency is the fitted concentration of half-maximal effect
Procedure, shortened: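 Multiplexed with Caspase-Glo 3/7 in CHO-K1 cells, this counter screen added CellTiter-Fluor after 16hr of compound exposure and recorded fluorescence 1hr later.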

[13] = Caspase-3/7 induction in CHO-K1 cells by small molecules, qHTS assay (AID 1346980); note: nearly all actives have a fitted effect of over 15% in size
Procedure, shortened: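 Wild-type CHO-K1 cells exposed to compounds for 17hr at 37 C, 5% CO2. Caspase-3/7 activity then measured by Caspase-Glo 3/7 luminescence after 30min at room temperature.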

[14] = Caspase-3/7 induction in HepG2 cells by small molecules, qHTS cell viability counter screen (AID 1346981); note: nearly all actives have a fitted effect of over 30% in size; note: potency is the fitted concentration of half-maximal effect
Procedure, shortened: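 The parent HepG2 line is plated at 2,000 cells per well and rested 5 hr before compound pinning from DMSO stocks. Following a 16-hr treatment at 37 C, a fluorogenic live-cell substrate (CellTiter-Fluor) reports viability after 1 hr.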

[15] = target: Progesterone receptor (Homo sapiens) (UniProt P06401); test: qHTS assay to identify small molecule antagonists of the progesterone receptor (PR) signaling pathway (AID 1346795; active = well fitted inhibition curve with a large enough effect in the signal ratio in the repeat runs, not every such curve was filed as active; the % refers to the signal ratio; note: potency is the fitted concentration of half-maximal effect)
Procedure, shortened: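 Screening used a GripTite HEK293T line with PR-responsive UAS-beta-lactamase. Cells were challenged with compound in the presence of 1 nM R5020 final for 16 hr at 37C; B/G FRET substrate, 2 hr room temperature, fluorescence.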

[16] = target: Thyrotropin-releasing hormone receptor (Homo sapiens) (UniProt P34981); test: qHTS assay to identify small molecule agonists of the thyrotropin-releasing hormone receptor (TRHR) signaling pathway (AID 1346891; calls by dose curve;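 note: HEK293 cells expressing TRHR with calcium dye readout; series mostly up to about 58 µM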)
Procedure, shortened: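 Overnight-plated (18 h, 37 °C, 5% CO2) TRHR-Hek293 cells; 2 h calcium dye at 37 °C; compound in DMSO; 3-min kinetic fluorescence read.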

[17] = target: Nuclear receptor subfamily 1 group I member 2 (Homo sapiens) (UniProt O75469); test: Human pregnane X receptor (PXR) small molecule agonists, qHTS assay (AID 1346982); note: nearly all actives have a fitted effect of over 35% in size; note: potency is the fitted concentration of half-maximal effect
Procedure, shortened: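 After plating in 5% charcoal-stripped FBS and a 5 hr rest, PXR-Luc HepG2 cells received compounds in DMSO. Following 24 hr at 37 C, ONE-Glo was added and light output read.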

[18] = target: Nuclear receptor subfamily 1 group I member 2 (Rattus norvegicus) (UniProt Q9R1A7); test: Rat pregnane X receptor (rPXR) activation by small molecules, qHTS assay (AID 1346983); details: rPXR luciferase reporter cells, One-Glo luminescence, 24 h; stronger effect = higher value; note: nearly all actives have a fitted effect of over 20% in size
Procedure, shortened: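 Cell-based rPXR activation assay: rPXR cells, 2,000 per well, rested 5hr at 37 C, then exposed to compounds in DMSO for 24 hr at 37 C. Luciferase activity read by One-Glo luminescence after 30 min at room temperature.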

[19] = target: Nuclear receptor subfamily 1 group I member 2 (Homo sapiens) (UniProt O75469); test: CYP3A4 induction through human pregnane X receptor (PXR) by small molecules, qHTS assay (AID 1346984); note: nearly all actives have a fitted effect of over 40% in size
Procedure, shortened: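 Human PXR activation is tracked via CYP3A4 promoter-luciferase in DPX-2 (HepG2) cells. Compounds treat cells for 24hr at 37C, and luminescence is read after One-Glo.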

[20] = target: Nuclear receptor subfamily 1 group I member 2 (Homo sapiens) (UniProt O75469); test: Human pregnane X receptor (PXR) activation by small molecules, qHTS assay (AID 1346985); note: nearly all actives have a fitted effect of over 40% in size
Procedure, shortened: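 DPX-2 cells (HepG2 co-transfected with a PXR response element and a CYP3A4-promoter luciferase construct) were seeded at 2,000 per well, rested 5 hr at 37C, then exposed to DMSO-dissolved compounds for 24 hr. Activation was read as luciferase luminescence.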

Sequence of Thyrotropin receptor (Homo sapiens) (P16473 whole entry, looked up): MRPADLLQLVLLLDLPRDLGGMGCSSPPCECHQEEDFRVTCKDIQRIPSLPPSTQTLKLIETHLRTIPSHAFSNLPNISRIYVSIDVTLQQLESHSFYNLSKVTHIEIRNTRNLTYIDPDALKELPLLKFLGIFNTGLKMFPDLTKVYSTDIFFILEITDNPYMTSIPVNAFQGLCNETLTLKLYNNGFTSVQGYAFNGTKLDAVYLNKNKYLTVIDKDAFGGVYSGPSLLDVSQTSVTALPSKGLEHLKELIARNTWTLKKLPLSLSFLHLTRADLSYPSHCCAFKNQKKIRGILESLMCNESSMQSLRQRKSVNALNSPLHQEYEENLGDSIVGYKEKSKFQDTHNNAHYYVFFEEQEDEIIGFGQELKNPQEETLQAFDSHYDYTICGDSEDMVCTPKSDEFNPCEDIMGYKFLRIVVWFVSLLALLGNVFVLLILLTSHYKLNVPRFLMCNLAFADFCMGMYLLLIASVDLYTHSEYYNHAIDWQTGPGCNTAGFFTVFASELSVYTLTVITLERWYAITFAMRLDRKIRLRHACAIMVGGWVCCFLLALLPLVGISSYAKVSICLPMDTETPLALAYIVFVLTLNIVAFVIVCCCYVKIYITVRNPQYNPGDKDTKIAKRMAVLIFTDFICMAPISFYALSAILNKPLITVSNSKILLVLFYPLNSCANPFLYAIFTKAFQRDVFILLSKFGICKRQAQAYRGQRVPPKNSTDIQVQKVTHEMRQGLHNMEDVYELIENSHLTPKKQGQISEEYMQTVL
Sequence of Nuclear receptor subfamily 1 group I member 2 (Homo sapiens) (O75469 whole entry, looked up): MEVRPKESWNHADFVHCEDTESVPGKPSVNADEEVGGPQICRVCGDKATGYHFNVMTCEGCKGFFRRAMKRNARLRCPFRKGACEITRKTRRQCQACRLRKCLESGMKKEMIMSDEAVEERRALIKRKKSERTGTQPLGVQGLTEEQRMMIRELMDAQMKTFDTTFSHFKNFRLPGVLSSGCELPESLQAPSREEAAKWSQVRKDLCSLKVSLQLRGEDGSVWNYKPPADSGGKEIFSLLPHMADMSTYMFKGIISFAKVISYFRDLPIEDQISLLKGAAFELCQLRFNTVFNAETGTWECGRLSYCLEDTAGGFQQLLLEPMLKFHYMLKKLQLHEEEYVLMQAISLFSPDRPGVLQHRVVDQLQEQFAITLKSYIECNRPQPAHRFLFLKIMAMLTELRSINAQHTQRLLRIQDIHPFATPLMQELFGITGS
Sequence of Progesterone receptor (Homo sapiens) (P06401 whole entry, looked up): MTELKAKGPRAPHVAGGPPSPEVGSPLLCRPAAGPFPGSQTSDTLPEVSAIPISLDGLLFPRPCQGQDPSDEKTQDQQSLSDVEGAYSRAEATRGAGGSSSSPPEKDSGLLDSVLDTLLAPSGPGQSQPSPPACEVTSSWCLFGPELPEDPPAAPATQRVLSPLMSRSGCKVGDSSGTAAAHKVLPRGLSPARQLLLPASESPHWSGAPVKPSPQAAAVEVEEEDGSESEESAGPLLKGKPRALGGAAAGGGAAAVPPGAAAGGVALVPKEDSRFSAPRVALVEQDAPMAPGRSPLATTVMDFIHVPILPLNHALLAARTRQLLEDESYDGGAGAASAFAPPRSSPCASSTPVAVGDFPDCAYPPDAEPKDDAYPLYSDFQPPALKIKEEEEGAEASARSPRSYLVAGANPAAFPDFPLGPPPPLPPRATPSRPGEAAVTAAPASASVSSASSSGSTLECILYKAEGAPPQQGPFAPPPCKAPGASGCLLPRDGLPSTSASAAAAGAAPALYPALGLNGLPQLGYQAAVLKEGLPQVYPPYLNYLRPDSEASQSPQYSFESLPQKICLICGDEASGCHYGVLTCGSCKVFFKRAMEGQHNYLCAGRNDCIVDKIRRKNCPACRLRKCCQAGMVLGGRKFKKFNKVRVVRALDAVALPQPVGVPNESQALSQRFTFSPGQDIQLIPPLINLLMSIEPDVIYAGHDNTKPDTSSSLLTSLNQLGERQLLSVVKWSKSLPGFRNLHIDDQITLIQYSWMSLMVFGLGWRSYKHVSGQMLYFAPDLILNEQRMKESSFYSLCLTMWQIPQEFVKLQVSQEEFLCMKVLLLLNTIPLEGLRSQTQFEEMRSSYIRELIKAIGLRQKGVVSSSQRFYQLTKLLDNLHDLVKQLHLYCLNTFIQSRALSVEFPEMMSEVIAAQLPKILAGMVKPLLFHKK
Sequence of Thyrotropin-releasing hormone receptor (Homo sapiens) (P34981 whole entry, looked up): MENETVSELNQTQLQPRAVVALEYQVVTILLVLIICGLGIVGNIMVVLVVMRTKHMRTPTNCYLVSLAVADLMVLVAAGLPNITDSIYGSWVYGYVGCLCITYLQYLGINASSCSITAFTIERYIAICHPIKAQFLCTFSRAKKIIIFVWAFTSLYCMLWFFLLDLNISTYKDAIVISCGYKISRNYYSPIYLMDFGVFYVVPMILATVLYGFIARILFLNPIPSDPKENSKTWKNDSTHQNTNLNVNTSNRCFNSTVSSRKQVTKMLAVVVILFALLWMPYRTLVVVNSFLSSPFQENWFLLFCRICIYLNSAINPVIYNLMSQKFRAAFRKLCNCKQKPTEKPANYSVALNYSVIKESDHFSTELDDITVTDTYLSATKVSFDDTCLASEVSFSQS
Sequence of Nuclear receptor subfamily 1 group I member 2 (Rattus norvegicus) (Q9R1A7 whole entry, looked up): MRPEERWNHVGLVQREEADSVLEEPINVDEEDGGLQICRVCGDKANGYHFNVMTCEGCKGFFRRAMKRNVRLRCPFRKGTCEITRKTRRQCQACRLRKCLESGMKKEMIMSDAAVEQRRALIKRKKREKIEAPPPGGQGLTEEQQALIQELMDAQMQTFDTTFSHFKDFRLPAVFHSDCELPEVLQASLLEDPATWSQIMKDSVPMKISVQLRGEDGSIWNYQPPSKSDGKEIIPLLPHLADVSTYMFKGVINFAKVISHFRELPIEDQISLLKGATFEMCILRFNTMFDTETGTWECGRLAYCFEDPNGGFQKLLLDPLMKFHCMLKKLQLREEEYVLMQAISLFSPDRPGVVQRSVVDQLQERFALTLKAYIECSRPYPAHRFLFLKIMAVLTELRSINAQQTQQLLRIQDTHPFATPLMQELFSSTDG

Structure (SMILES)	outcome [1]	Potency [2]	Potency [3]	Potency [4]	Potency [5]	Potency [6]	Potency [7]	outcome [8]	Potency [9]	Potency [10]	Potency [11]	Potency [12]	Potency [13]	Potency [14]	Potency [15]	Potency [16]	Potency [17]	max activation [18]	outcome [19]	outcome [20]
Nc1ccncc1	inactive	inactive	inactive	inactive	inactive	inactive	inactive	inactive	inactive	inactive	inactive	inactive	inactive	inactive	–	–	–	–	–	–
N#CCCCl	inactive	inactive	inactive	inactive	inactive	inactive	inactive	inactive	–	–	inactive	inactive	inactive	–	–	–	–	–	–	–
C1=Cc2cccc3cccc1c23	inactive	inactive	60.1 µM (active) and inactive	inactive	inactive	inactive	inactive	inactive	inactive	–	inactive	inactive	inactive	inactive	inactive	inactive	inactive	–	–	–
C=C(C)C(=O)OCC1CO1 (stereo not drawn)	inactive	inactive	inactive	inactive	inactive	inactive	inactive	inactive	inactive	–	inactive	inactive	inactive	inactive	–	inactive	inactive	–	–	–
C=C(C)[C@H]1Cc2c(ccc3c2O[C@@H]2COc4cc(OC)c(OC)cc4[C@@H]2C3=O)O1	inactive	2.77 µM (active) and 96.9 nM (active) and 188 nM (active)	inactive	–	–	–	inactive	inactive	inactive	–	inactive	175 nM (active) and 770 nM (active) and 7.5 µM (active)	inactive	39.1 µM (active) and 30.6 µM (active) and 5.31 µM (active)	19.6 µM (active) and 9.69 µM (active) and 11.9 µM (active)	–	inactive	–	–	–
Cc1ccc2c(c1N)C(=O)c1ccccc1C2=O	inactive	27 µM (active) and 27.3 µM (active)	inactive	inactive	inactive	inactive	inactive	inactive	inactive	19.1 µM (active) and 27.3 µM (active)	inactive	48 µM (active) and 54.5 µM (active)	inactive	30.3 µM (active) and 48.6 µM (active)	–	inactive	4.28 µM (active) and 1.93 µM (active)	–	–	–
CCCCCCCCOC(=O)c1ccccc1C(=O)OCCCCCCCC	inactive	inactive	inactive	inactive	inactive	inactive	inactive	inactive	inactive	inactive	inactive	inactive	inactive	inactive	–	–	–	-0.303% (inactive)	inactive	inactive
S=C1NCCN1	inactive	inactive	inactive	inactive	inactive	inactive	inactive	inactive	inactive	inactive	inactive	inactive	inactive	inactive	inactive	inactive	–	–	–	–
O=[N+]([O-])c1cccc2ccccc12	inactive	inactive	–	inactive	inactive	inactive	inactive	inactive	inactive	inactive	inactive	inactive	inactive	inactive	inactive	–	inactive	–	–	–
O=C(NC(=O)c1c(F)cccc1F)Nc1ccc(Cl)cc1	inactive	inactive	inactive	inactive	inactive	inactive	inactive	inactive	–	–	inactive	inactive	inactive	inactive	inactive	–	–	–	–	–
CCN(CC)C(=O)/C(Cl)=C(\C)OP(=O)(OC)OC	inactive	inactive	inactive	inactive	inactive	inactive	inactive	inactive	inactive	inactive	inactive	inactive	inactive	inactive	inactive	inactive	–	5.74% (inactive)	inactive	–
CC(C)c1ccc(CO)cc1	inactive	inactive	inactive	inactive	inactive	inactive	inactive	inactive	–	inactive	inactive	inactive	inactive	inactive	inactive	–	inactive	–	–	–
CC(C)C(=O)OCC(C)(C)C(OC(=O)C(C)C)C(C)C (stereo not drawn)	inactive	inactive	inactive	inactive	inactive	inactive	inactive	inactive	inactive	inactive	inactive	inactive	inactive	inactive	–	–	–	–	–	–
Cc1cc(Cl)ccc1OCCCC(=O)O	inactive	inactive	inactive	inactive	inactive	inactive	inactive	–	inactive	inactive	inactive	inactive	inactive	inactive	inactive	–	inactive	–	–	–
N#CC(Br)Br	inactive	inactive	inactive	inactive	inactive	inactive	inactive	inactive	inactive	inactive	inactive	inactive	inactive	inactive	–	inactive	inactive	–	–	–
Oc1cc(Cl)ccc1Cl	inactive	inactive	inactive	inactive	inactive	inactive	inactive	inactive	inactive	inactive	inactive	inactive	inactive	inactive	inactive	–	–	–	–	–
